55 compounds from ChEMBL document CHEMBL5606458, “ASAP - ZIKV NS2B-NS3 protease fluorescence single point” (2024) can be followed below.

Hit rate of the full screen: of about 2,700 compounds, about 160 (5.9%) showed an effect of 50% or more. Only a selection was taken, and strong results are over-represented in it overall.

For the test, the target named is Nonstructural protein 3 (Zika virus) (UniProt A0A024AXB9).
The mark [1] stands for this setting: PRVABC59, Concentration 50.0 uM, Number of replicates 1.0.
The mark [2] stands for this setting: PRVABC59, Concentration 15.0 uM, Number of replicates 1.0.

Sequence of Nonstructural protein 3 (Zika virus) (A0A024AXB9 as listed by the source): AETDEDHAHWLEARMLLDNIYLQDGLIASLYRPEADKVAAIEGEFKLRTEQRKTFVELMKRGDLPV

One may read the inhibition as the relative decrease from the control value, in per cent. As for `COc1cc(NC(=O)C2CCN(c3ccc(C=O)cc3)CC2)cc(OC)c1`, the inhibition under setting [1] worked out at 28%.

Consider `O=Cc1ccc(N2CCC(C(=O)Nc3cc(Cl)c(O)c(Cl)c3)CC2)cc1`, for which the inhibition under setting [1] came out at 98.7%.

Consider `O=Cc1ccc(N2CCC(C(=O)Nc3cc(Cl)c(F)c(Cl)c3)CC2)cc1`, for which the inhibition under setting [1] is 20.1%.

Take `O=Cc1ccc(N2CCC(C(=O)Nc3cc(Cl)cc([N+](=O)[O-])c3O)CC2)cc1`: under setting [1], the inhibition turned out to be 93.4%.

On to `O=Cc1ccc(N2CCC(C(=O)Nc3ccc(Cl)c(Cl)c3)CC2)cc1`, for which the inhibition under setting [1] is 22.8%.

Take `O=Cc1ccc(N2CCC(C(=O)Nc3c(Cl)cc(Cl)cc3Br)CC2)cc1`: the inhibition under setting [1] is 22.3%.

Regarding `O=Cc1ccc(N2CCC(C(=O)Nc3ccc([N+](=O)[O-])cc3Cl)CC2)cc1`, the inhibition under setting [1] is 39.8%.

On to `O=Cc1ccc(N2CCC(C(=O)Nc3cc(Cl)ccc3Br)CC2)cc1`, for which the inhibition under setting [1] turned out to be 19.5%.

`O=Cc1ccc(N2CCC(C(=O)Nc3ccc(O)cc3[N+](=O)[O-])CC2)cc1`: the inhibition under setting [1] amounted to 38.4%.

As for `O=Cc1ccc(N2CCC(C(=O)Nc3cc(Cl)cc(Cl)c3O)CC2)cc1`, the inhibition under setting [1] is 92.4%.

`Cc1cc(-c2nn(C)cc2NC(=O)c2ccccc2C(F)(F)F)[nH]n1`: the inhibition is -3.15% (PRVABC59, Concentration 49.5 uM, Number of replicates 2.0, Standard deviation 1.8946804704330402 %); -1.39% (PRVABC59, Concentration 99.01 uM, Number of replicates 2.0, Standard deviation 0.666066751064398 %); 2.3% (PRVABC59, Concentration 198.0 uM, Number of replicates 2.0, Standard deviation 1.3743584908968294 %).

In the case of `O=C(Nc1cnc(Br)c(Cl)n1)c1cc(Cl)ccc1NS(=O)(=O)c1ccc(Oc2ccccc2Cl)cc1`, the inhibition under setting [2] amounted to 20.6%.

On to `O=Cc1ccc(N2CCC(C(=O)NCCc3ccc(C(F)(F)F)cc3)CC2)cc1`, for which the inhibition under setting [1] was determined as 25.7%.

As to `CCOC(=O)c1cc(Cn2cc(C3CCNCC3)c(C)n2)on1`, the inhibition runs as follows: (PRVABC59, Concentration 49.5 uM, Number of replicates 2.0, Standard deviation 3.597880558823145 %) -0.431%; (PRVABC59, Concentration 99.01 uM, Number of replicates 2.0, Standard deviation 3.9852172616025077 %) -1.41%; (PRVABC59, Concentration 198.0 uM, Number of replicates 2.0, Standard deviation 1.6156285466659275 %) -2.54%.

`CC1(C)[C@H]2CC[C@]1(C)[C@H](NC(=O)C1CCN(c3ccc(C=O)cc3)CC1)C2`: the inhibition under setting [1] is -4.03%.

With `O=Cc1ccc(N2CCC(C(=O)Nc3cccc(Cl)c3Br)CC2)cc1`, the inhibition under setting [1] was found to be 21%.

On to `c1cnc(N2CCOCC2)c(CN2CC[C@H](c3c[nH]c4ccccc34)C2)c1`, for which the inhibition (PRVABC59, Concentration 49.5 uM, Number of replicates 2.0, Standard deviation 0.5816150455075427 %) was determined as 4.93%; the inhibition (PRVABC59, Concentration 99.01 uM, Number of replicates 2.0, Standard deviation 1.6761828626765602 %) turned out to be 10.2%; the inhibition (PRVABC59, Concentration 198.0 uM, Number of replicates 2.0, Standard deviation 1.4600963075359947 %) worked out at 18.9%.

Turning to `Nc1ccc(Cl)c2ncccc12`, the inhibition by setting is: (PRVABC59, Concentration 49.95 uM, Number of replicates 2.0, Standard deviation 10.856665376334321 %) 2.86%; (PRVABC59, Concentration 99.9 uM, Number of replicates 2.0, Standard deviation 9.901328830284072 %) 10.8%.

Turning to `Nc1ccc(Cl)c2cccnc12`, for the setting “PRVABC59, Concentration 99.9 uM, Number of replicates 2.0, Standard deviation 7.433905478836123 %”, the inhibition was -9.18%.

As for `Nc1cccc2c(Cl)ccnc12`, the inhibition (PRVABC59, Concentration 49.95 uM, Number of replicates 2.0, Standard deviation 13.26082141913299 %) was found to be 25% and the inhibition (PRVABC59, Concentration 99.9 uM, Number of replicates 2.0, Standard deviation 5.807935528538471 %) is 61.3%.

With `Cc1ccc(CN(C(=O)C2CCN(c3ccc(C=O)cc3)CC2)C2CC2)s1`, the inhibition under setting [1] stood at 27.6%.

Consider `Cc1cc(CO)c2cccc(NC(=O)[C@@H](N)CCN)c2n1`, for which the inhibition is, setting by setting: (PRVABC59, Concentration 49.95 uM, Number of replicates 2.0, Standard deviation 10.156724992387474 %) 7.81%; (PRVABC59, Concentration 99.9 uM, Number of replicates 2.0, Standard deviation 27.740304464442595 %) 6.58%.

On to `CC(=O)N[C@@H](CCCCN)C(=O)Nc1cccc2c(Cl)cc(C)nc12`, for which the inhibition by setting is: (PRVABC59, Concentration 49.95 uM, Number of replicates 2.0, Standard deviation 3.802363243631691 %) 19.9%; (PRVABC59, Concentration 99.9 uM, Number of replicates 2.0, Standard deviation 2.8723353743500515 %) 37.2%.

As for `Cc1cc(CO)c2cccc(NC(=O)CCN)c2n1`, the inhibition came out at 58.9% (PRVABC59, Concentration 49.95 uM, Number of replicates 2.0, Standard deviation 0.34164167967973086 %) and 94.2% (PRVABC59, Concentration 99.9 uM, Number of replicates 2.0, Standard deviation 0.25939261057290325 %).

Regarding `Cc1cc(CO)c2cccc(Cc3ccccc3NC(=O)c3nc(N)n[nH]3)c2n1`, the inhibition is, setting by setting: (PRVABC59, Concentration 49.95 uM, Number of replicates 2.0, Standard deviation 1.1858913556413317 %) -1.17%; (PRVABC59, Concentration 99.9 uM, Number of replicates 2.0, Standard deviation 1.6592298829189325 %) 2.56%.

As to `CC(=O)N[C@@H](CCCN)C(=O)Nc1cccc2c(Cl)cc(C)nc12`, the inhibition (PRVABC59, Concentration 99.9 uM, Number of replicates 2.0, Standard deviation 3.96053156793845 %) came out at 2.63%.

Regarding `Cc1cc(CO)c2cccc(Cc3cccc(NC(=O)c4nc(N)n[nH]4)c3)c2n1`, the inhibition was -0.767% (PRVABC59, Concentration 49.95 uM, Number of replicates 2.0, Standard deviation 3.2981012364268594 %) and 4.54% (PRVABC59, Concentration 99.9 uM, Number of replicates 2.0, Standard deviation 3.2421151330326254 %).

For `Cc1cc(CO)c2cccc(NC(=O)Cc3cccc(CN)c3)c2n1`, the inhibition was determined as 8.36% (PRVABC59, Concentration 49.95 uM, Number of replicates 2.0, Standard deviation 2.002239649301327 %) and 22.1% (PRVABC59, Concentration 99.9 uM, Number of replicates 2.0, Standard deviation 0.9082841415474754 %).

Take `Cc1cc(CO)c2cccc(NC(=O)c3nc(N)n[nH]3)c2n1`: the inhibition is, setting by setting: (PRVABC59, Concentration 49.95 uM, Number of replicates 2.0, Standard deviation 1.6810779662500097 %) 28.9%; (PRVABC59, Concentration 99.9 uM, Number of replicates 2.0, Standard deviation 2.6897269039186593 %) 60.8%.

For the compound `Cc1cc(Cl)c2cccc(NC(=O)CCN)c2n1`, the inhibition (PRVABC59, Concentration 49.95 uM, Number of replicates 2.0, Standard deviation 0.2024559271573544 %) was 95.1% and the inhibition (PRVABC59, Concentration 99.9 uM, Number of replicates 2.0, Standard deviation 0.15816464699422608 %) worked out at 91.2%.

Regarding `O=C(Nc1c(Cl)cncc1Cl)c1cc(Cl)ccc1NS(=O)(=O)c1ccc(Oc2ccccc2Cl)cc1`, the inhibition under setting [2] came to 22%.

Turning to `O=Cc1ccc(N2CCC(C(=O)NC[C@@H](c3ccc(Cl)cc3)N3CCCC3)CC2)cc1`, under setting [1], the inhibition is 18.7%.

`O=Cc1ccc(N2CCC(C(=O)Nc3nc4cc(Cl)ccc4s3)CC2)cc1`: under setting [1], the inhibition was 22.7%.

`CN1CCN(c2ccccc2NC(=O)C2CCN(c3ccc(C=O)cc3)CC2)CC1`: the inhibition under setting [1] turned out to be 22.1%.

On to `N[C@@H]1CCCC[C@H]1C(=O)Nc1cccc2cccnc12`, for which the inhibition (PRVABC59, Concentration 99.9 uM, Number of replicates 2.0, Standard deviation 1.8980185851288 %) is -8.2%.

Take `CC(=O)N[C@@H](CCCN)C(=O)Nc1cccc2cccnc12`: the inhibition amounted to 19.2% (PRVABC59, Concentration 49.95 uM, Number of replicates 2.0, Standard deviation 1.6196420224622259 %) and 38.7% (PRVABC59, Concentration 99.9 uM, Number of replicates 2.0, Standard deviation 2.0688397621434533 %).

Regarding `O=C(Nc1cccc2cccnc12)C1CCNCC1`, the inhibition is, setting by setting: (PRVABC59, Concentration 49.95 uM, Number of replicates 2.0, Standard deviation 0.5440976068370852 %) 42.6%; (PRVABC59, Concentration 99.9 uM, Number of replicates 2.0, Standard deviation 0.5440976068370852 %) 92%.

On to `O=C(c1cc(Cl)ccc1NS(=O)(=O)c1ccc(Oc2ccccc2Cl)cc1)N1CCC(O)(c2ccc(Cl)cc2)CC1`, for which the inhibition under setting [2] is 26.1%.

In the case of `O=C(N[C@H](CO)CC1CCCCC1)c1cc(Cl)ccc1NS(=O)(=O)c1ccc(Oc2ccccc2Cl)cc1`, under setting [2], the inhibition amounted to 40.7%.

As to `O=C(NC(c1ccccc1)c1ccccc1)c1cc(Cl)ccc1NS(=O)(=O)c1ccc(Oc2ccccc2Cl)cc1`, the inhibition under setting [2] was found to be 55%.

Regarding `O=C(N[C@@H](c1ccccc1)c1ccc(Br)cc1)c1cc(Cl)ccc1NS(=O)(=O)c1ccc(Oc2ccccc2Cl)cc1`, the inhibition under setting [2] was found to be 8.89%.

Consider `O=C(N[C@H](c1ccccc1)c1ccco1)c1cc(Cl)ccc1NS(=O)(=O)c1ccc(Oc2ccccc2Cl)cc1`, for which, under setting [2], the inhibition is 53.4%.

For `O=C(N[C@H](CO)Cc1ccc(Cl)cc1)c1cc(Cl)ccc1NS(=O)(=O)c1ccc(Oc2ccccc2Cl)cc1`, under setting [2], the inhibition was found to be 50.2%.

For `O=C(NCC(c1ccccc1)c1ccccc1)c1cc(Cl)ccc1NS(=O)(=O)c1ccc(Oc2ccccc2Cl)cc1`, under setting [2], the inhibition was found to be 12.2%.

On to `O=C(N[C@@H](Cc1ccccc1)c1ccccc1)c1cc(Cl)ccc1NS(=O)(=O)c1ccc(Oc2ccccc2Cl)cc1`, for which the inhibition under setting [2] was found to be 28.3%.

For `C[C@@H](NC(=O)c1cc(Cl)ccc1NS(=O)(=O)c1ccc(Oc2ccccc2Cl)cc1)c1cccc(Br)c1`, the inhibition under setting [2] was found to be 35.8%.

Consider `O=C(N[C@@H](CO)Cc1ccccc1)c1cc(Cl)ccc1NS(=O)(=O)c1ccc(Oc2ccccc2Cl)cc1`, for which the inhibition under setting [2] stood at 33.2%.

Turning to `Cc1ccc2ccccc2c1NC(=O)c1cc(Cl)ccc1NS(=O)(=O)c1ccc(Oc2ccccc2Cl)cc1`, the inhibition under setting [2] was 26.4%.

With `O=Cc1ccc(N2CCC(C(=O)N3CCC(Oc4ncccn4)CC3)CC2)cc1`, the inhibition under setting [1] amounted to 25.2%.

In the case of `O=Cc1ccc(N2CCC(C(=O)Nc3cc(Cl)nc(Cl)n3)CC2)cc1`, the inhibition under setting [1] was 17.4%.

As to `O=C(O)c1cccc(NC(=O)c2cccc(Br)c2)c1`, the inhibition (PRVABC59, Concentration 49.5 uM, Number of replicates 2.0, Standard deviation 2.5009940749301487 %) is -0.982%; the inhibition (PRVABC59, Concentration 99.01 uM, Number of replicates 2.0, Standard deviation 3.0157213975013266 %) stood at 0.926%; the inhibition (PRVABC59, Concentration 198.0 uM, Number of replicates 2.0, Standard deviation 3.887437163113113 %) was determined as 4.65%.

Take `CC(C)(CNC(=O)c1cc(Cl)ccc1NS(=O)(=O)c1ccc(Oc2ccccc2Cl)cc1)c1cccc(Cl)c1`: the inhibition under setting [2] stood at 47.6%.

As to `O=C(NC1CCN(Cc2ccccc2)CC1)c1cc(Cl)ccc1NS(=O)(=O)c1ccc(Oc2ccccc2Cl)cc1`, the inhibition under setting [2] was 8.32%.

As to `O=Cc1ccc(N2CCC(C(=O)NCc3cc(F)ccc3Br)CC2)cc1`, under “PRVABC59, Concentration 10.0 uM, Number of replicates 1.0”, the inhibition was 4.33%.

Consider `NC(=O)c1cccc(NC(=O)[C@@H](NC(=O)c2ccc(Oc3ccc(C(F)(F)F)cc3)cc2)c2ccc(OCc3ccccc3)cc2)c1`, for which the inhibition is, setting by setting: (PRVABC59, Concentration 49.5 uM, Number of replicates 2.0, Standard deviation 0.46044521626223894 %) 6.3%; (PRVABC59, Concentration 99.01 uM, Number of replicates 2.0, Standard deviation 0.010097036204057861 %) 14.7%; (PRVABC59, Concentration 198.0 uM, Number of replicates 2.0, Standard deviation 0.34129506399757725 %) 30.3%.
